Source: PubChem BioAssay
The list is not random: actives were taken first. Their share in the collection is about 17%.
TDP1 cell CPT – growth inhibition of DT40 Tdp1-/-;hTDP1 cells with camptothecin (screen for TDP1 inhibitors); chicken DT40 Tdp1-/-;hTDP1 cells + 20 nM CPT, ATP luminescence, 48 h; Potency, µM (highest dose often 46.2 µM), inactives show at the highest dose activity change, negative = growth inhibition, usual class: inhibitors; actives 12% (n = 420,000); AID 686979; also: % is scaled to controls: 0 for no effect and ±100 for the full control effect; nearly all actives have a fitted effect of over 55% in size
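Chicken DT40 Tdp1-/- cells complemented with human TDP1, 400 cells/well, exposed to compounds plus 20 nM camptothecin for at least 48 h at 37 C; viability read as ATP content by CellTiter-Glo luminescence.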
TGFb inhibitor – TGF-b pathway inhibition | HepG2 CAGA-GFP TGF-b/SMAD3 reporter, GFP fluorescence, 18 h; TGF-beta stimulated, 500 pg/mL final | Potency, µM (series often up to 46.1 µM), without a hit: top-dose activity, negative = inhibition, hits mostly inhibitors | actives 1.2% (n = 410,000) | AID 588855; also: % is scaled to controls: 0 for no effect and ±100 for the full control effect; nearly all actives have a fitted effect of over 65% in size
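HEPG2 CAGA-GFP, 1000 cells/well; 2 h settle, 37 C; cpd via pin tool; TGF-b 500 pg/mL final; 18 h, 37 C; GFP imaging ex488/em500-530; %Activity normalised to -TGF-b and +DMSO controls; CRC fit, curve class.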
S2 tox – viability counter-screen for ATXN expression inhibitors. S2 cells (HEK-293 line with an ATXN2-luciferase reporter) viability, CellTiter-Fluor protease fluorescence, 24 h. Potency, µM (highest dose often 56.7 µM), hits mostly cytotoxic. actives 0.49% (n = 400,000); also: nearly all actives have a fitted effect of over 40% in size
TDP1 cell noCPT – qHTS for Inhibitors of human tyrosyl-DNA phosphodiesterase 1 (TDP1): qHTS in cells in absence of CPT. DT40 Tdp1-/- hTDP1 cells, no CPT, ATP luminescence, 48 h. Potency, µM (titrated, usually from 46.2 µM), for inactives: top-dose activity change, negative = growth inhibition, usual class: inhibitors. actives 15% (n = 420,000). AID 686978, 2013; also: % is scaled to controls: 0 for no effect and ±100 for the full control effect; nearly all actives have a fitted effect of over 55% in size
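Chicken DT40 Tdp1-/- cells stably complemented with human TDP1 were seeded at 400 cells/well with DMSO in place of 20 nM camptothecin. After compound pinning, cells grew at least 48 hr at 37 °C; viability read by CellTiter-Glo luminescence.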
HepG2 viability – kills HepG2 cells in TGF-b inhibitor counter-screen | actives 0.76% (n = 410,000) | Potency, µM (titrated, usually from 46.1 µM), without a hit: at the highest dose activity change, negative = cytotoxicity, usual class: cytotoxic | HepG2 CAGA-GFP viability, ATP luminescence, 18 h
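CellTiter-Glo luminescence gave cytotoxicity after 18 hours at 37 degrees C. The cells were HepG2 CAGA-GFP in 1% FBS DMEM, stimulated with 500 pg/mL TGF-beta after compound addition. %Activity was normalised to no-cell wells (complete cell-killing) and DMSO (no toxicity), and curves were fitted and classified.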
ATXN2 expr inh – inhibitors of ATXN2 expression; HEK-293 ATXN2-luciferase reporter, luminescence, 24 h; Potency, µM (doses to about 57 µM), for inactives: top-dose activity change, negative = inhibition, most hits filed as inhibitors; actives 0.72% (n = 360,000); also: % is scaled to controls: 0 for no effect and ±100 for the full control effect; nearly all actives have a fitted effect of over 55% in size
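qHTS (up to 57 uM final) was run with 24 h compound exposure of reporter cells at 37 °C. Each well was multiplexed: SteadyGlo luminescence measured ATXN2-luciferase expression after a fluorogenic Gly-Phe-AFC viability readout (25 uM final).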
Numbers without * were called inactive; i = inactive; ? = inconclusive; nt = no result shown. Calls follow the shape of the dose curve; as a rule, active = well fitted curve in the direction sought with a large enough effect; inconclusive = small, poorly fitted or top-dose-only effect, or another doubt; inactive = no such curve, though single readings can be large; an effect the other way counts as inactive or inconclusive. Potency is read from the fitted curve at half-maximal effect.

SMILES | TDP1 cell CPT | TGFb inhibitor | S2 tox | TDP1 cell noCPT | HepG2 viability | ATXN2 expr inh
O=P(O)(O)Cc1ccccc1OP(=O)(c1ccccc1)c1ccccc1 | ? | -11% | i | ? | 1% | -11%
COc1cc(CC#N)cc(OC)c1OC | nt | nt | i | nt | nt | 4%
CC(C)c1cccc(C(C)C)c1OC(=O)NC(=O)c1c(F)cccc1F | ? | -4% | i | -25% | -21% | -7%
CSc1ccc(CN2CCC2(C)C(=O)Nc2cccc(NS(C)(=O)=O)c2)cc1 (configuration not stated) | 18µM* | -8% | i | 23µM* | -11% | -7%
COC(=O)C1=C(c2ccc(C(C)=O)cc2)C[C@@H]2CC[C@H]1N2C(=O)N1CCCC1 | ? | -5% | i | ? | -1% | 6%
C=C1[C@@H](C)[C@H]2[C@H](Cc3ccccc3)NC(=O)[C@]23OC(=O)/C=C/[C@H](O)CCC[C@@H](C)C/C=C/[C@H]3[C@@H]1O | 1.8µM* | ? | i | 0.65µM* | -36% | -10%
COc1ccccc1CCNCc1ccc(OC)c(OC)c1OC | 26µM* | 6% | i | 12µM* | -32% | -38%
CC1CCC(NC(=O)c2cc3c(=O)n(C)c4ccccc4c3n2C)CC1 (configuration not stated) | 9.2µM* | 0% | i | ? | -14% | 3%
COc1ccc(C(=O)Nc2ccc(-c3nc4ccccc4s3)cc2C)cc1Cl | ? | 3% | i | -29% | 3% | 46%
COc1cccc2c1O[C@H]1C(=O)CC[C@H]3CN(C)CCC231 (some centres not stated) | nt | 0% | i | nt | -1% | 1%
CCCNC(=O)c1cnn2c(C)c(Cc3c(C)cc(C)cc3C)c(C)nc12 | 3.7µM* | ? | nt | 1.8µM* | -25% | nt
CCn1cc2nc(SCc3cccc(C(F)(F)F)c3)n(Cc3ccc(OC)cc3)c(=O)c2n1 | 21µM* | ? | i | 15µM* | -28% | -26%
Nc1cc(SCc2ccc(Cl)cc2Cl)ncn1 | -7% | 9% | i | ? | 2% | 8%
COc1cccc(CN2CCC(n3nccc3NC(=O)CCOc3ccccc3)CC2)c1O | ? | -11% | i | -21% | -40% | -18%
Cc1ccc(NC(=O)CCSc2nnc(Cc3ccccc3)o2)cc1 | -7% | -28% | ? | -6% | -4% | -1%
COc1ccccc1CN1CCCC2(CCN(C(=O)Oc3ccccc3)CC2)C1 | 9% | nt | nt | -18% | nt | nt
Cc1cc(C=C2C(=O)NC(=S)NC2=O)c(C)n1C1CCCC1 | 15µM* | -6% | i | ? | -30% | 8%
CCOc1cc2c(cc1OCC)-n1cccc1C(c1ccccc1OC)NC2 (configuration not stated) | ? | 0% | i | 26µM* | -11% | -28%
COC(=O)C1=C(c2ccc(S(C)(=O)=O)cc2)C[C@@H]2CC[C@H]1N2C(=O)N1CCOCC1 | -2% | 0% | i | 7% | -3% | -3%
C[C@H]1C/C=C/[C@H]2[C@H](O)[C@H](C)[C@@](C)(O)[C@H]3[C@H](Cc4ccccc4)NC(=O)[C@]32[C@H](O)/C=C/[C@](C)(O)C1 | 3.7µM* | -19% | i | 8.2µM* | -30% | -9%
CCCC[N+]12CCC(CC1)C(C(O)(c1ccccc1)c1ccccc1)C2 (configuration not stated) | 7% | -2% | i | -25% | -15% | 2%
